Rows were chosen to be rich in hits. Some 1.2% of all compounds tested hit in one or more screens of this group.
Avidin bead fluor: avidin bead compound fluorescence profile | Avidin beads, compound fluorescence 488/530 nm, flow cytometry; active compounds read high | AID 1775 | fluorescence (KMESF) at 10 µM | actives 0.38% (n = 220,000); in the data active means fluorescence above about 47
GSH bead fluor: compound fluoresces at 488/530 nm on GSH beads | actives 0.25% (n = 190,000) | GSH beads flow cytometry, compound fluorescence 488/530 nm; active compounds read high | fluorescence (KMESF) at 10 µM; in the data active means fluorescence above about 89;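 further: glutathione beads carrying GST-tagged Bcl family fusion proteins plus one bare bead set; values are compound well signal with DMSO vehicle wells as background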
RGS4-Gao reg: human RGS4-Galphao interaction regulation; Multiplexed bead flow cytometry, RGS4-Galphao binding; actives lie on both sides; binding response (% of control), % at 10 µM; actives 0.33% (n = 220,000); AID 1415; in the data active means binding response below about 49% or above about 150%; inactive means in between;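 further: fluorescent Galphao activated with aluminum fluoride binding bead-coupled RGS4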
Target sequence (P09471 whole entry, looked up): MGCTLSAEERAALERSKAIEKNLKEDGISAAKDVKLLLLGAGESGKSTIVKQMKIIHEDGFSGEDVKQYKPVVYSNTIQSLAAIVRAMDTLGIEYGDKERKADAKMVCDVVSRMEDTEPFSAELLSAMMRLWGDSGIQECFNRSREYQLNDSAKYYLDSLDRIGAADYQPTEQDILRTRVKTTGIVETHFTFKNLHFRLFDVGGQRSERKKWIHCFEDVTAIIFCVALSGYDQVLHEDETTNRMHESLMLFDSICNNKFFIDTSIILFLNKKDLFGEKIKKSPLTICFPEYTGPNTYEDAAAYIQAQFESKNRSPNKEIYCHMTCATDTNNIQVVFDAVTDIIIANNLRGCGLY
RGS16-Gao HTS: regulators of human RGS16-Galphao interaction; bead-based flow cytometry RGS16-Galphao binding, fluorescence; actives lie on both sides; binding response (% of control), % at 10 µM; actives 0.38% (n = 220,000);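 further: Galphao activated by GDP with aluminum fluoride before binding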
RGS8-Gao reg: regulators of human RGS8-Galphao interaction. P09471. multiplexed bead flow cytometry, RGS8-Galphao binding; actives lie on both sides. response (percent of control binding), % at 10 µM. actives 0.34% (n = 220,000); in the data active means response below about 60% or above about 140%; inactive means in between;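 further: Galphao activated as the GDP aluminium fluoride complex binding bead-coupled RGS8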
RGS7-Gao reg: modulates binding of RGS7 to human Galphao; P09471; binding response (% of control), % at 10 µM; Multiplexed bead flow cytometry; actives lie on both sides; actives 0.35% (n = 220,000); AID 1439; in the data active means binding response below about 49% or above about 150%; inconclusive means no clear call, values can overlap the other calls; inactive means in between;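 further: fluorescent Galphao held in activated GDP-AlF4 state binding bead-coupled RGS7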
RGS-Gao: regulators of human RGS4-Galphao interaction. RGS4–Galpha-o binding response, % at 10 µM. multiplexed bead flow cytometry, RGS–Galpha-o binding. actives 99% (n = 1,600). shares compounds with RGS16-Gao HTS;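 further: fluorescently labeled Galpha-o bound to GDP with aluminium fluoride binding biotinylated RGS beads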
Avidin counter: biotin-avidin bead binding disruption counter-screen; 1,700 tested, under 10 active; shares compounds with RGS16-Gao HTS; inhibition, % at 10 µM; streptavidin beads, fluorescein-biotin binding, flow cytometry; AID 1783;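 active means inhibition above 50%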;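 further: median green fluorescence of gated singlet beads compared with DMSO control wells; 0% = DMSO wells and 100% = complete loss of bead fluorescence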
RGS8-Gao single: RGS8-Galphao interaction regulation, single point confirmation | actives 3% (n = 1,700) | shares compounds with RGS16-Gao HTS | bead-based flow cytometry RGS8-Galphao binding, fluorescence; actives lie on both sides | AID 1836 | binding response (% of control), % at 10 µM; in the data active means binding response below about 72% or above about 130%; inactive means in between;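 further: Galphao activated as GDP AlF4 complex before binding bead RGS8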
RGS7-Gao single: confirmation of regulators of human RGS7-Galphao interaction. AID 1837. bead-based flow cytometry RGS7-Galphao binding; actives lie on both sides. response (percent of control binding), % at 10 µM. actives 7.8% (n = 1,700). shares compounds with RGS16-Gao HTS; in the data active means response below about 75% or above about 130%; inactive means in between;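 further: fluorescent Galphao activated with GDP and aluminum fluoride binding bead-coupled RGS7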
RGS16-Gao single: RGS16-Galphao interaction regulation, single point confirmation; shares compounds with RGS16-Gao HTS; response (% of control binding), % at 10 µM; actives 4% (n = 1,700); bead-based flow cytometry, RGS16-Galphao binding; actives lie on both sides; AID 1838; in the data active means response below about 74% or above about 130%; inactive means in between;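 further: Galphao activated as the GDP aluminium fluoride complex binding bead-coupled RGS16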
RGS4-Gao single: RGS4-Galphao interaction regulation, single point confirmation; shares compounds with RGS16-Gao HTS; RGS4-Galphao binding, multiplexed bead flow cytometry; actives lie on both sides; binding response (% of control), % at 10 µM; actives 4% (n = 1,700); AID 1840; in the data active means binding response below about 74% or above about 130%; inactive means in between
RGS19-Gao conf: confirmation of regulators of human RGS19-Galphao interaction; bead-based flow cytometry RGS19-Galphao binding; actives lie on both sides; AID 1841; response (percent of control binding), % at 10 µM; actives 5% (n = 1,700); shares compounds with RGS16-Gao HTS; in the data active means response below about 50% or above about 160%; inactive means in between;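 further: 100% = no compound control and 0% = blank background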
Target sequence (P09471 whole entry, looked up): as above
Target sequence (P49795 whole entry, looked up): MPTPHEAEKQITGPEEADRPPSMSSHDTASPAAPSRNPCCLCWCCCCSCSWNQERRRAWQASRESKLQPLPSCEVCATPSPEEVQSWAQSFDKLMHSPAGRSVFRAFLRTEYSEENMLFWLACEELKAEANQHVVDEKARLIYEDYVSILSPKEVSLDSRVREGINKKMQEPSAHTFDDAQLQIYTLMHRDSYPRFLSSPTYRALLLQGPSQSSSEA
* = called active by the depositor; i = inactive; ? = inconclusive; / = not tested or not shown; [ ] = dose if it differs, or a comment. Unless noted, how the calls were made is not given here.

SMILES	Avidin bead fluor	GSH bead fluor	RGS4-Gao reg	RGS16-Gao HTS	RGS8-Gao reg	RGS7-Gao reg	RGS-Gao	Avidin counter	RGS8-Gao single	RGS7-Gao single	RGS16-Gao single	RGS4-Gao single	RGS19-Gao conf
COc1ccc(NC(=O)CCCn2c(=O)oc3ccccc32)cc1Cl	7	7	88	8.8*	71	89	88*	/	/	/	/	/	/
Oc1c(Br)cc(Br)cc1/C=N/N1CCN(Cc2ccccc2)CC1	107*	17	112	103	101	172*[activator]	112*	-1	104	101	105	102	100
O=C(N/N=C/c1ccc(N2CCOCC2)o1)c1cccc([N+](=O)[O-])c1	2	10	87	18*	63	87	87*	0	97	92	97	96	69
CCN(CC)CCCNC(=O)C1c2ccccc2C(=O)N(CCOC)C1c1ccc(F)cc1 (stereo unspecified)	9	15	102	101	100	?	/	/	/	/	/	/	/
CCC(C)(NC=O)C(=O)Nc1c(C)cccc1C (stereo unspecified)	6	/	91	87	95	?	/	/	/	/	/	/	/
CCOc1ccc(-c2c(=O)n(OCc3ccc([N+](=O)[O-])cc3)c3ccccc3[n+]2[O-])cc1	14	10	100	108	104	102	/	/	/	/	/	/	/
CC(=O)Nc1ccc(OC(=O)c2cc3cc(Br)cc(Br)c3oc2=O)cc1	4	8	91	19*	80	81	91*	-2	100	88	96	92	96
CCOc1ccc(NC(=O)N(CCC(C)C)C2CCN(C(C)=O)CC2)cc1	6	28	127	653	153*[activator]	122	127*	i	101	106	102	102	101
COCCn1nnnc1C(C(C)C)N1CCC(Cc2ccccc2)CC1 (stereo unspecified)	4	24	155*[activator]	151	87	102	/	-1	104	104	104	101	92
COc1ccc(NC(=O)CC2SC(=Nc3ccccc3)NC2=O)c(OC)c1 (stereo unspecified)	3	23	100	93	100	99	/	/	/	/	/	/	/
Cn1c(=O)[nH]c(NC2CCCCC2)c(N=O)c1=O	5	15	105	127	112	101	/	/	/	/	/	/	/
CSc1nnc(NC(=O)c2ccc(C)c(S(=O)(=O)N3CCOCC3)c2)s1	0	29	18*	9.3*	12*	14*	/	2	102	104	104	106	103
COCCCNC(=O)C1CCN(C(=O)c2cc3sccc3n2Cc2ccc(F)cc2)CC1	7	48	99	98	100	96	/	/	/	/	/	/	/
O=C(N/N=C/C=C/c1ccc(Br)cc1)C(O)c1ccccc1 (stereo unspecified)	11	15	103	114	104	103	/	/	/	/	/	/	/
COC(=O)CC1C(=O)NCCN1C(=O)Nc1ccc(Cl)c(Cl)c1 (stereo unspecified)	23	15	104	/	/	/	/	-1	102	99	99	102	87
CCOc1ccc(NC(=S)NC(=O)c2c(Br)cnn2C)c([N+](=O)[O-])c1	-2	12	-40*	224	-1.6*	-20*	/	-2	101	102	101	102	99
CC(C)S(=O)(=O)C/C(N)=N/OC(=O)c1cc(Cl)cc(Cl)c1	8	/	101	101	100	?	/	/	/	/	/	/	/
O=C(O)CCCCCN1C(=O)/C(=C\c2ccncc2)SC1=S	11	7	102	205	122	100	/	/	/	/	/	/	/
COc1cnc(SC)nc1Nc1ccc(C#N)cc1	8	/	104	102	98	?	/	/	/	/	/	/	/
CCCc1nc(SCC(=O)Nc2nnc(SCC)s2)c2c(=O)n(C)c(=O)n(C)c2n1	4	19	54	53	59*	44*	54*	/	/	/	/	/	/
Cc1ccc2nc(C)c3c(c2c1)SCC3	102*	/	207*[activator]	193*[activator]	103	?	/	0	101	100	102	101	107
CCN(CC)CCC(C)OC(c1ccccc1)c1ccccc1 (stereo unspecified)	7	20	104	103	101	103	/	/	/	/	/	/	/
Fc1cccc(COc2ccccc2C(=S)N2CCCC2)c1	12	14	101	103	99	100	/	/	/	/	/	/	/
COCCCN1CN(Cc2ccccc2)CNC1=S	6	15	79	-3.3*	72	83	79*	0	99	100	101	99	94
CCCCC(=O)Nc1ccccc1C(C)C	9	10	98	103	102	99	/	/	/	/	/	/	/
SMILES	Avidin bead fluor	GSH bead fluor	RGS4-Gao reg	RGS16-Gao HTS	RGS8-Gao reg	RGS7-Gao reg	RGS-Gao	Avidin counter	RGS8-Gao single	RGS7-Gao single	RGS16-Gao single	RGS4-Gao single	RGS19-Gao conf
CC(=O)c1ccccc1NC(=O)Cn1c(=O)cnc2ccccc21	7	6	102	92	100	102	/	/	/	/	/	/	/
OC(COc1ccc(Br)cc1)CN1CCOCC1 (stereo unspecified)	/	41	/	/	/	/	/	3	104	101	108	101	101
COc1cc(CCC(=O)OCC(=O)Nc2ccccc2C#N)cc(OC)c1OC	26	27	104	111	107	108	/	/	/	/	/	/	/
Cc1cc(=O)oc2c(CN(CC(C)C)CC(C)C)c(O)ccc12	4	12	119	249	144*[activator]	115	119*	i	99	103	100	101	99
Cc1ccc(S(=O)(=O)N2CCN(CC(=O)N/N=C\c3ccc(O)c(O)c3)CC2)cc1	7	/	99	97	100	?	/	/	/	/	/	/	/
C=CCN1C(=O)C2(NC(=O)c3ccccc3N2)c2ccccc21 (stereo unspecified)	164*	22	123	104	89	270*[activator]	123*	0	102	99	98	101	103
Cc1ccc(-c2sc(C)nc2CC(=O)O)cc1	15	33	100	104	101	96	/	/	/	/	/	/	/
